A selection: hits, their analogues and other compounds. The true share with any hit is near 3%.
SENP6 inh = SENP6 protease inhibition; inhibition, % at 10 µM; hit rate 1.8% among 330,000; Recombinant SENP6 catalytic domain, aminoluciferin luminescence; AID 2599; Q9GZR1;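 active = inhibition above about 50% at the single tested dose, limit read from the data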;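 note: plate controls were DMSO wells with enzyme for no effect and DMSO wells lacking enzyme for full effect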
Target sequence (Q9GZR1 628-1112 limits assumed): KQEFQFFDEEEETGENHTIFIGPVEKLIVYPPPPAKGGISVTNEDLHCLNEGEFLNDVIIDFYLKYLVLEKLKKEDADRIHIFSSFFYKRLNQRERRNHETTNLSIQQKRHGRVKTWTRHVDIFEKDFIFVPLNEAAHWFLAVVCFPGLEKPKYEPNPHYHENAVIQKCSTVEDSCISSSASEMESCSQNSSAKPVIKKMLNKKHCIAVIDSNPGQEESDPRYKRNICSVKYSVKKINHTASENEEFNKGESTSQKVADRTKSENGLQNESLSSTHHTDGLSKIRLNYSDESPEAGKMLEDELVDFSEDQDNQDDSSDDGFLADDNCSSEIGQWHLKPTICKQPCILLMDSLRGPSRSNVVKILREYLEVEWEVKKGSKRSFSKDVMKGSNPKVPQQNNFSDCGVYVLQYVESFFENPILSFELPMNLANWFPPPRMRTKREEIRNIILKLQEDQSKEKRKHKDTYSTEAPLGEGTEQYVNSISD
TRAIL sens C8 = sensitizes caspase-8 expressing cells to TRAIL | AID 624354 | NB7+C8 cells + TRAIL, ATPlite viability luminescence | hit rate 1% among 360,000 | inhibition (viability loss, TRAIL sensitization), % at 10 µM;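 active = compounds causing at least 50% loss of cell viability in the single-dose screen, relative to plate controls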
PPC-1+TRAIL kill = PPC-1 cancer cell killing with TRAIL present | PPC-1 cells + TRAIL, ATPLite viability luminescence | hit rate 0.41% among 220,000 | AID 1443 | cell killing (% activity), % at 4 µM or 5 µM;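 active = cell killing above 50% in the first pass at 4 µM, then a duplicate retest at 5 µM averaging 50% or more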;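 note: plate controls were cells with TRAIL plus DMSO for no effect and medium-only wells lacking cells for full effect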
SENP7 inh = SENP7 protease inhibition. Q9BQF6. recombinant SENP7, Z-RLRGG-aminoluciferin luminescence, 40 min. inhibition, % at 5 µM. hit rate 1.5% among 330,000. AID 434973;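 active = inhibition above about 50% at the single test dose, limit read from the data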;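 note: plate controls were DMSO with enzyme for no effect and no enzyme buffer wells for full effect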
SENP8 block-1 = inhibitors of human SENP8 protease | purified SENP8, Z-RLRGG-aminoluciferin cleavage, luminescence | inhibition, % at 10 µM | hit rate 1.2% among 330,000 | Q96LD8; in the data active = inhibition above about 50%
SENP8 block-2 = blocks human SENP8 cleavage of Nedd8 substrate | Q96LD8 | recombinant SENP8, Nedd8 substrate fluorescence | inhibition, % at 20 µM | hit rate 0.64% among 360,000 | AID 602440; in the data active = inhibition mostly above about 40%, no sharp cut-off; inactive = mostly below about 27%
* marks the source's active call; other numbers are inactive results; i = inactive; . = no result shown; ! = repeats disagree.

SMILES	SENP6 inh	TRAIL sens C8	PPC-1+TRAIL kill	SENP7 inh	SENP8 block-1	SENP8 block-2
Cc1cc(SCC(=O)N(C)CC(=O)Nc2ccc(F)cc2)nc2ccccc12	2.1	18.0	4.3	-4.5	-11.7	10.3
CSc1ccccc1CNc1nc(NCC2CC2)nc2ccsc12	.	18.9	.	.	.	-46.2
O=C(N/N=C/c1ccc(Br)s1)c1ccccn1	34.3	51.6*	33.6	14.8	-0.4	-42.3
CC1(Cc2ccc(OC(F)(F)F)cc2)C(=O)Nc2ccc(S(=O)(=O)NC3CCCCC3)cc21 (centres undefined)	.	63.7*	.	.	.	2.6
Cc1ccccc1CN1CCN(Cc2cc(=O)c3ccccc3[nH]2)CC1CCO (centres undefined)	-11.3	-10.3	.	9.7	-8.4	-0.6
Cc1ccc(/C=C/C(=O)CCC(=O)O)cc1	-19.5	2.8	6.9	-10.7	-25.4	3.9
COc1ccc(NC(=O)c2cccc(S(=O)(=O)N3CCOCC3)c2)cc1	-7.6	10.1	.	-6.6	-7.7	14.0
CC(C)c1ccc(NC(=O)Nc2nc(C(N)C3CCCCC3)cs2)cc1 (centres undefined)	.	87.6*	.	.	.	13.3
CC(=O)Nc1ccc(-c2cn3cc(C)ccc3n2)cc1	2.6	45.5	40.4	-5.3	-19.0	-276.1
[O-][N+]1=c2ccc(Nc3ccccc3)cc2=NC12CCCCC2	.	69.5*	11.2	.	.	86.5*
COc1ccc2nc(NC(=O)c3ccc(NS(=O)(=O)c4cccs4)cc3)sc2c1	20.2	20.6	-3.8	4.4	4.0	-430.4
Cc1cccc(-c2noc(-c3csc([C@@H]4C[C@H](O)[C@@H](CO)O4)n3)n2)c1	.	51.1*	.	.	.	16.2
COc1ccccc1CNC(=O)c1c(N)n(CCCN2CCOCC2)c2nc3ccccc3nc12	.	18.4	18.6	.	.	-290.6
COCCN(C(=O)COC(=O)CCOc1ccccc1C)c1c(N)n(Cc2ccccc2)c(=O)[nH]c1=O	1.8	0.2	.	-1.4	-4.1	5.9
COc1ccc(-c2cc(NC(C)=O)c3ncc(-c4ccc(F)cc4)n3c2)cc1OC	.	5.1	.	.	.	-351.7
CC(=O)Nc1cccc(-c2nc3ccccc3s2)c1	47.3	10.4	29.1	33.6	21.5	-58.4
O=C(CCl)Nc1ccc(-c2ccccc2)cc1	-20.7	57.1*	25.6	-5.3	-4.8	-3.0
CCOC(=O)C1CCCN(C(=O)COc2ccc(C(C)(C)C)cc2)CC1 (centres undefined)	.	-1.4	.	.	.	21.8
Cc1ccc(CSc2nnc(-c3cccnc3)o2)cc1	-6.2	54.1*	-8.3	-9.8	-7.1	11.6
CCCc1cc(=O)[nH]c(SCC(=O)N2CC3(C)CC2CC(C)(C)C3)n1 (centres undefined)	0.1	2.7	.	7.2	9.0	11.3
CCOP(=O)(OCC)/C(=N/OC(=O)c1ccc(Cl)cc1Cl)C(N)=O	-22.3	6.8	3.8	2.2	2.3	21.0
CC(C)Sc1nnc(NC(=O)c2ccc3c(c2)OCO3)s1	-15.6	12.3	.	-1.1	-17.9	-100.0
CN(C)C=Nc1ccc2nc3c(cc2c1)[nH]c1ccccc13	9.2	76.0*	.	8.9	2.7	-285.9
O=C(/C=C/[C@H]1O[C@@H](n2cnc3c(NC(=O)c4ccccc4)ncnc32)[C@H](O)[C@@H]1O)NCC1CCCO1 (some centres undefined)	.	54.2*	.	.	.	27.0
N#C/C(N=Nc1ccccc1O)=N\Nc1ccccc1O	85.3*	53.5*	.	-12.6	73.7*	58.3*
SMILES	SENP6 inh	TRAIL sens C8	PPC-1+TRAIL kill	SENP7 inh	SENP8 block-1	SENP8 block-2
Cc1cc(NC(=O)COC(=O)c2ccccc2Cl)no1	-4.4	-15.6	.	7.4	8.4	13.5
Cc1ccc(/C=C2\SC(=S)N(C3CCS(=O)(=O)C3)C2=O)o1 (centres undefined)	23.1	6.9	28.5	11.3	-6.0	55.6*
CCOC(=O)N1CCN(CC(=O)Nc2nc3ccccc3s2)CC1	-20.3	-22.5	.	-5.9	-4.9	7.4
O=C(NNS(=O)(=O)c1ccccc1)C1CC(c2cccnc2)=NO1 (centres undefined)	-1.6	-7.1	-4.2	0.9	-0.5	12.8
O=C1c2ccccc2C(=O)c2c1cccc2N1CCOCC1	13.6	0.1	2.4	5.2	5.6	42.6*
CN(/N=C/c1ccc2c(c1)OCO2)c1ccccc1	63.0*	11.1	24.7	57.1*	64.2*	19.1
FC(F)(F)c1ccc(-c2nc3ccccc3s2)cc1	.	-13.9	.	.	.	-26.9
Oc1ccc(/C=N/N(Cc2ccccc2)c2ccccc2)c(O)c1O	.	7.2	0.9	.	.	56.4*
CC1(C)Cc2c(sc3nc(-c4cccs4)n(N)c(=O)c23)CO1	-1.0	35.2	31.7	-5.3	1.7	-292.6
COc1cccc(NC(=O)/C=C/c2ccccc2[N+](=O)[O-])c1	97.8*	13.7	23.2	93.7*	90.5*	34.2
C/C(=N\NC(=O)c1cc(-c2cccnc2)nc2ccccc12)c1ccc(O)cc1O	1.0	8.6	51.1*	8.1	-3.2	15.7
CCC(=O)NC(c1ccc(C)cc1)c1cc([N+](=O)[O-])c2cccnc2c1O (centres undefined)	.	53.6*	22.7	.	.	57.6*
CCCCCCn1c(-c2cccs2)n[nH]c1=S	-17.2	-1.2	23.8	-2.3	-0.5	-412.0
Nc1ccn(C2OC(COC(=O)C34CC5CC(CC(C5)C3)C4)C(O)C2O)c(=O)n1 (centres undefined)	.	-12.2	.	.	.	2.6
Cc1ccc(-c2nc(NC(=O)c3nn(C)cc3[N+](=O)[O-])sc2C)cc1C	-7.8	94.7*	23.9	-4.3	-4.9	19.5
CCCNC(=O)C1(C)CCCN(C(=O)c2ccccc2OC)C1 (centres undefined)	.	-10.0	.	.	.	10.1
Cc1ccc(NC(=O)C(C)OC(=O)c2ccc(NC(=O)CC#N)cc2)cc1S(=O)(=O)N1CCOCC1 (centres undefined)	2.9	6.0	.	6.8	-5.8	-33.3
FC(F)(F)c1nnc(-c2ccccc2)nc1Sc1ccc(Cl)cc1	-3.0	48.2*	21.9	-4.5	-9.0	10.3
COC(=O)c1noc(-c2ccc(C)cc2)n1	-1.9	-11.9	10.5	-13.3	-25.8	17.7
Cc1ccc(-c2nn3c(C)nnc3c3ccccc23)cc1S(=O)(=O)NCc1ccccc1	-15.1	52.3*	-3.9	-0.1	-0.2	-36.2
Cc1ccc(C(=O)N/C(=C\c2ccc(-c3ccccc3[N+](=O)[O-])o2)C(=O)NCCCN2CCOCC2)cc1	44.1	55.6*	.	11.6	32.3	-127.6
CCCN1/C(=C2/SC(=S)N(CC)C2=O)C=Cc2ccccc21	-2.3	-10.8	25.9	9.0	3.4	41.3*
O=C1c2ccccc2C(=O)N1CCSc1nncs1	-6.0	-4.7	5.8	-2.7	-1.9	7.2
O=C(O)c1cccc(NC2=C(n3nnc4ccccc43)C(=O)c3ccccc3C2=O)c1	-7.9	7.9	10.7	23.7	37.7	68.9*
COC(=O)c1cc(S(=O)(=O)NCCCN2CCCC2=O)cn1C	-1.5	-4.9	.	10.6	4.9	3.8
CN(C(=O)c1cccc(C#CC(C)(C)O)c1)C1CCCN(Cc2ccccc2F)C1 (centres undefined)	-9.1	-8.9	.	2.7	4.1	17.2
CCN(CC)c1ccc(N2C(=O)CSC2=S)cc1	6.7	2.2	.	13.8	3.4	54.6*

Screening results: PubChem, Sanford-Burnham Center for Chemical Genomics
